Molecules are shown by their SMILES. Several values for one entry are separate records, joined by “and”; a condition that tells them apart may be missing. Equal entries are not always repeated. Records with an inconclusive call do not appear. A call without a number means that no potency is given here. Where a structure was tested more than once in an assay, its records may differ in their call. Activity calls are given as the source filed them. Calls follow the shape of the dose curve; as a rule, active = well fitted curve in the direction sought with a large enough effect in the repeat runs; inconclusive = weak or mixed curves; inactive = no such curve, though single readings can be large; an effect the other way counts as inactive or inconclusive.
Also: nearly all actives have a fitted effect of over 50% in size.

The nature of the first assay: qHTS RealTime-Glo MT Cell Viability Assay in HEK293 cells - 32 hour (AID 1224868). Also: potency is read from the fitted curve at half-maximal effect. As to activity change, negative = cytotoxic: top concentration of the series differs between compounds. The following applies: RealTime-Glo luminescence; series mostly up to 76.8 µM; activity change, negative = cytotoxic: at the top concentration. Summed up:
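HEK293 cells were seeded at 600 cells/well together with NanoLuc luciferase and cell-permeant prosubstrate, preincubated 5 h at 37 C/5% CO2, then given compound in DMSO by pintool. Luminescence from viable-cell prosubstrate reduction was read repeatedly over 40 h.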
In general terms: qHTS replaces the single test concentration by a dilution series.
For the molecule `C=CC(N)=O`, the Potency result was “inactive”.

In the case of `O=c1ccc(=O)[nH][nH]1`, the Potency entry was “inactive”.

With `CN(C)[C@@H]1C(=O)C(C(N)=O)=C(O)[C@@]2(O)C(=O)C3=C(O)c4c(O)cccc4[C@@](C)(O)[C@H]3C[C@@H]12`, the Potency result was “inactive”.

Regarding `O=[N+]([O-])c1ccccc1`, the Potency result is “inactive”.

In the case of `CC1C=[C-]C=C1.[C-]#[O+].[C-]#[O+].[C-]#[O+].[Mn]`, the Potency entry was “inactive”.

Take `CCCN(CCC)N=O`: the Potency entry is “inactive”.

Turning to `C1CN2CCN1CC2`, the Potency result was “inactive”.

`[N-]=[N+]=[N-]`: the Potency entry is “inactive”.

As to `CC(Br)C(=O)O` (stereo unspecified), the Potency entry was “inactive”.

For the molecule `CC(C)(Cl)Cl`, the Potency result is “inactive”.

For the molecule `CCNc1nc(NC(C)(C)C)nc(SC)n1`, the Potency is 43.1 µM (active).

On to `O=NN1CCCCCCC1`, for which the Potency result was “inactive”.

For the molecule `CC(=O)C=C(C)C`, the Potency entry is “inactive”.

Take `OCCN(CCO)CCO`: the Potency entry was “inactive”.

`Nc1c(Cl)c(Cl)nc(C(=O)O)c1Cl`: the Potency result was “inactive”.

As to `ClCc1cccnc1`, the Potency entry was “inactive”.

Regarding `Cc1[nH]c(=O)n(C(C)(C)C)c(=O)c1Cl`, the Potency entry is “inactive”.

As for `BrCCBr`, the Potency result is “inactive”.

Turning to `CCC(C)(CC)c1cc(NC(=O)c2c(OC)cccc2OC)on1`, the “activity change, negative = cytotoxic” value was -28.1% (inactive).

As for `CN(C)N=O`, the Potency entry was “inactive”.

For `CCC[N+](=O)[O-]`, the “activity change, negative = cytotoxic” value is 8.39% (inactive).

For `CCC12COCN1COC2`, the Potency result was “inactive”.

For `CC(C)(C)OOC(=O)c1ccccc1`, the Potency result was “inactive”.

Turning to `CCOP(OCC)OCC`, the Potency result is “inactive”.

`Nc1ccc(Br)cc1`: the Potency result is “inactive”.

With `CCOP(=S)(OCC)SCCSCC`, the Potency result was “inactive”.

Consider `O=NN1CCCC1`, for which the Potency result was “inactive”.

Consider `C#CC(C)(C)NC(=O)c1cc(Cl)cc(Cl)c1`, for which the “activity change, negative = cytotoxic” value was -8.96% (inactive).

In the case of `CCN(CC)CCO`, the Potency entry is “inactive”.

As for `C=CCO`, the Potency result was “inactive”.

As for `CCCC1COC(Cn2cncn2)(c2ccc(Cl)cc2Cl)O1` (stereo unspecified), the Potency is 22.3 µM (active) and 24.5 µM (active).

As to `C1CC2OC2CC1C1CO1` (stereo unspecified), the “activity change, negative = cytotoxic” value is 8.44% (inactive).

For the molecule `O=Cc1cccc(Oc2ccccc2)c1`, the Potency result was “inactive”.

For the molecule `CC(NC(C)(C)C)C(=O)c1cccc(Cl)c1` (stereo unspecified), the Potency entry is “inactive”.

On to `CCNc1nc(NC(C)C)nc(SC)n1`, for which the “activity change, negative = cytotoxic” value is -0.334% (inactive).

A short description of a further assay: A CellTox Green Cytotoxicity Assay to monitor cytotoxicity in HEK293 cells - 0 hour (AID 1224869). Also: potency is read from the fitted curve at half-maximal effect. Particulars: CellTox Green fluorescence; series mostly up to 76.8 µM; cytotoxicity: at the top concentration. Summed up:
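HEK293 cells premixed with CellTox Green dye were seeded at 600 cells/well and left 5 h at 37 C/5% CO2 before pin transfer of 23 nL compound in DMSO. Fluorescence from dye bound to dead-cell DNA was read during 40 h treatment.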
For the molecule `C=CC(N)=O`, the Potency result was “inactive”.

Turning to `O=c1ccc(=O)[nH][nH]1`, the Potency result was “inactive”.

`CN(C)[C@@H]1C(=O)C(C(N)=O)=C(O)[C@@]2(O)C(=O)C3=C(O)c4c(O)cccc4[C@@](C)(O)[C@H]3C[C@@H]12`: the Potency entry was “inactive”.

With `O=[N+]([O-])c1ccccc1`, the Potency result is “inactive”.

In the case of `CC1C=[C-]C=C1.[C-]#[O+].[C-]#[O+].[C-]#[O+].[Mn]`, the Potency result was “inactive”.

Take `CCCN(CCC)N=O`: the Potency entry was “inactive”.

`C1CN2CCN1CC2`: the Potency result was “inactive and 21.9 µM (active)”.

As for `[N-]=[N+]=[N-]`, the Potency result was “inactive”.

Regarding `CC(Br)C(=O)O` (stereo unspecified), the Potency result is “inactive”.

Take `CC(C)(Cl)Cl`: the Potency entry is “inactive”.

Regarding `CCNc1nc(NC(C)(C)C)nc(SC)n1`, the Potency result was “inactive”.

`O=NN1CCCCCCC1`: the Potency result was “inactive”.

As for `CC(=O)C=C(C)C`, the Potency result was “inactive”.

On to `OCCN(CCO)CCO`, for which the Potency result is “inactive”.

Regarding `Nc1c(Cl)c(Cl)nc(C(=O)O)c1Cl`, the Potency entry is “inactive”.

With `ClCc1cccnc1`, the Potency result is “inactive”.

In the case of `Cc1[nH]c(=O)n(C(C)(C)C)c(=O)c1Cl`, the Potency entry is “inactive”.

`BrCCBr`: the Potency result is “inactive”.

Turning to `CCC(C)(CC)c1cc(NC(=O)c2c(OC)cccc2OC)on1`, the “cytotoxicity” value is -2.65% (inactive).

As for `CN(C)N=O`, the Potency entry is “inactive”.

Consider `Cc1ccc(N)cc1N`, for which the Potency result is “inactive”.

Regarding `CCC[N+](=O)[O-]`, the Potency result was “inactive”.

With `CCC12COCN1COC2`, the Potency result is “inactive”.

For the molecule `CC(C)(C)OOC(=O)c1ccccc1`, the Potency entry is “inactive”.

With `CCOP(OCC)OCC`, the Potency entry was “inactive”.

As for `Nc1ccc(Br)cc1`, the Potency result is “inactive”.

Turning to `CCOP(=S)(OCC)SCCSCC`, the Potency entry is “inactive”.

`O=NN1CCCC1`: the Potency entry was “inactive”.

Turning to `C#CC(C)(C)NC(=O)c1cc(Cl)cc(Cl)c1`, the Potency entry was “inactive”.

As for `O=[N+]([O-])c1ccc(Oc2ccc(Cl)cc2Cl)cc1`, the Potency result is “inactive”.

Turning to `CCN(CC)CCO`, the Potency entry was “inactive”.

Consider `C=CCO`, for which the Potency result is “inactive and 43.6 µM (active)”.

Consider `CCCC1COC(Cn2cncn2)(c2ccc(Cl)cc2Cl)O1` (stereo unspecified), for which the Potency entry was “inactive”.

Turning to `C1CC2OC2CC1C1CO1` (stereo unspecified), the Potency result was “inactive”.

Consider `O=Cc1cccc(Oc2ccccc2)c1`, for which the Potency result is “inactive”.

In the case of `CC(NC(C)(C)C)C(=O)c1cccc(Cl)c1` (stereo unspecified), the Potency result is “inactive”.

Turning to `CCNc1nc(NC(C)C)nc(SC)n1`, the Potency result was “inactive”.

The next assay is described as follows: qHTS RealTime-Glo MT Cell Viability Assay in HepG2 cells - 40 hour (AID 1224870). The following applies: RealTime-Glo luminescence; series mostly up to 76.8 µM; activity change, negative = cytotoxic: at the top concentration. Summed up: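 Real-time viability: cells seeded at 600 per well together with NanoLuc and cell-permeant prosubstrate, compounds added after 5 h incubation. Luminescence tracked at 0, 8, 16, 24, 32 and 40 h of exposure.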
With `C=CC(N)=O`, the outcome was inactive.

In the case of `O=c1ccc(=O)[nH][nH]1`, the molecule was classed as inactive.

Turning to `CN(C)[C@@H]1C(=O)C(C(N)=O)=C(O)[C@@]2(O)C(=O)C3=C(O)c4c(O)cccc4[C@@](C)(O)[C@H]3C[C@@H]12`, the molecule was called inactive.

In the case of `O=[N+]([O-])c1ccccc1`, the outcome was inactive.

For the molecule `CC1C=[C-]C=C1.[C-]#[O+].[C-]#[O+].[C-]#[O+].[Mn]`, the call was inactive.

For the molecule `CCCN(CCC)N=O`, the result was inactive.

With `C1CN2CCN1CC2`, the call was inactive.

`[N-]=[N+]=[N-]`: the call was inactive.

For the molecule `CC(=O)C=C(C)C`, the molecule was called inactive.

For the molecule `OCCN(CCO)CCO`, the call was inactive.

Consider `Nc1c(Cl)c(Cl)nc(C(=O)O)c1Cl`, for which the result was inactive.

As to `ClCc1cccnc1`, the outcome was inactive.

On to `Cc1[nH]c(=O)n(C(C)(C)C)c(=O)c1Cl`, for which the result was inactive.

For `BrCCBr`, the result was inactive.

With `CCC(C)(CC)c1cc(NC(=O)c2c(OC)cccc2OC)on1`, the result was inactive.

For `CN(C)N=O`, the result was inactive.

On to `CCC12COCN1COC2`, for which the molecule was called inactive.

Turning to `CC(C)(C)OOC(=O)c1ccccc1`, the molecule was called inactive.

In the case of `CCOP(OCC)OCC`, the molecule was classed as inactive.

As to `Nc1ccc(Br)cc1`, the outcome was inactive.

For `CCOP(=S)(OCC)SCCSCC`, the molecule was called inactive.

As to `O=NN1CCCC1`, the molecule was called inactive.

On to `O=[N+]([O-])c1ccc(Oc2ccc(Cl)cc2Cl)cc1`, for which the molecule was classed as inactive.

In the case of `CCN(CC)CCO`, the molecule was called inactive.

Regarding `CCCC1COC(Cn2cncn2)(c2ccc(Cl)cc2Cl)O1` (stereo unspecified), the result was inactive.

In the case of `C1CC2OC2CC1C1CO1` (stereo unspecified), the molecule was called inactive.

As to `O=Cc1cccc(Oc2ccccc2)c1`, the call was inactive.

For `CC(NC(C)(C)C)C(=O)c1cccc(Cl)c1` (stereo unspecified), the result was inactive.

For the molecule `CCNc1nc(NC(C)C)nc(SC)n1`, the call was inactive.

The values above are taken from PubChem BioAssay (Tox21).
